Anthrax LF prot = blocks Bacillus anthracis lethal factor protease | actives 0.12% (n = 360,000) | AID 588501 | multiplex microsphere protease cleavage assay, LF | P15917 | inhibition, % at 10 µM; also: plate controls were buffer without enzyme for full effect and enzyme alone for no effect
Autofluor counter = counter-screen for toxin protease inhibitors: compound fluorescence. compound autofluorescence counterscreen, microsphere flow cytometry; stronger effect = higher value. fluorescence intensity (test concentration not listed). actives 3.1% (n = 360,000); in the data active = fluorescence intensity above about 16000; inconclusive = no clear call, values can overlap the other calls
BoNT-F LC inh = blocks Botulinum neurotoxin F light chain protease; Multiplex microsphere protease cleavage assay, flow cytometry; inhibition, % at 10 µM; actives 0.22% (n = 360,000); AID 588497; in the data active = inhibition above about 35%, passing the limit was not always enough; inconclusive = no clear call, values can overlap the other calls; also: plate controls were buffer without enzyme for full effect and enzyme alone for no effect
BoNT A protease = blocks Botulinum neurotoxin A light chain protease; multiplex microsphere protease substrate cleavage, flow cytometry; inhibition, % at 10 µM; actives 0.17% (n = 360,000); also: plate controls were buffer without enzyme for full effect and enzyme alone for no effect
An asterisk follows results filed as active; ? = inconclusive. Only some compounds are listed: those with a hit (about 3.5% of all), similar ones and a draw of the others. Rule as the data show it, unless noted: active = inhibition above about 30%; inconclusive = no clear call, values can overlap the other calls; inactive = below that.

SMILES	Anthrax LF prot	Autofluor counter	BoNT-F LC inh	BoNT A protease
Cc1cc(C)c2c(=O)n(CC(=O)Nc3ccc(Cl)cc3)sc2n1	-7	3796	5	48*
CCOc1ccc2oc(C(=O)N3CC(C)OC(C)C3)c(C)c2c1 (centres undefined)	-5	6280	-5	-2
COc1cc2cc(C(c3nnnn3C3CCCC3)N3CCc4ccccc43)c(=O)[nH]c2cc1OC (centres undefined)	0	19430*	5	6
Cc1cccc(C(=O)Nc2ccc(Cl)cc2C(=O)c2ccccc2)c1	-5	20672*	-2	?
O=C(Nc1ccncc1)c1ccc(Cl)c(S(=O)(=O)N2CCCCC2)c1	1	?	16	5
CC(C)Cn1cc(C(=O)NCCCN2CCCC2=O)c2c3ccccc3n(C)c2c1=O	0	16933*	-2	-1
Cc1cc(C)nc(N2CCC(C(=O)Nc3nnc(C)s3)CC2)n1	-12	18862*	2	?
Cc1ccc(O)c(C2=NCCNC(C(F)(F)C(F)F)=C2)c1	-1	23315*	-1	0
Cc1ccc(-c2nn(CC(=O)NCC3CCCO3)c(=O)c3ccccc23)cc1 (centres undefined)	-3	23922*	-9	-3
Cc1c(C)c2cc(Cl)c(O)c(CN3CCN(C)CC3)c2oc1=O	1	3895	-9	1
CS(=O)(=O)N(CC(=O)NCCSCc1cccc(Cl)c1)c1ccccc1F	-19	3625	-4	-4
Cc1noc(NS(=O)(=O)c2ccc(NC(=O)CSc3nc4ccccc4[nH]3)cc2)c1C	0	10517	-4	-1
Cc1nnc(NC(=O)CCSc2ccc(Cl)cc2)s1	0	2675	-3	0
Clc1nnc(N/N=C/c2ccccc2)c2ccccc12	-5	16810*	-3	-3
COC(=O)c1ccccc1NC(=O)C1CCCN(S(=O)(=O)c2ccc(F)cc2)C1 (centres undefined)	1	4741	2	-1
COc1ccc(CCNC(=O)C2CCN(Cc3nc(-c4ccccc4C)oc3C)CC2)cc1OC	-7	22311*	-4	-2
O=C(Nc1cccc(-c2nc3ncccc3o2)c1)c1sc2ccccc2c1Cl	0	18637*	8	8
NC(=O)COC(=O)CCCc1nc2ccccc2s1	-2	21657*	1	2
O=C(CCN1CCCCC1)Nc1ccc(Br)cc1C(=O)c1ccccc1	-15	5122	-6	-3
Cc1cccc(C)c1OCC(O)CN1CCC(CN2C(=O)c3cccc4cccc(c34)C2=O)CC1 (centres undefined)	-2	5333	-50	0
COc1ccc(-c2csc(N(Cc3ccccc3)C(=O)COc3ccc(Cl)cc3)n2)cc1	-4	10521	-5	-1
O=C(NCCCN1CCOCC1)c1ccc(Br)s1	1	10455	1	0
O=C1CC(=O)N(C2CCCCC2)C(=O)N1c1ccccc1S(=O)(=O)Oc1ccccc1	-4	4542	6	1
Cc1ccc2cccc(OCc3ccc(F)cc3)c2n1	-6	3466	5	1
COc1ccc(-c2csc(N(CCc3ccc(OC)c(OC)c3)C(=O)COc3ccccc3)n2)cc1	-2	19913*	-2	?
SMILES	Anthrax LF prot	Autofluor counter	BoNT-F LC inh	BoNT A protease
Cc1ccccc1NC(=O)CSCCO	0	22229*	3	2
O=C(c1ccco1)c1cn(Cc2ccccc2Cl)c2ccccc12	0	24624*	-2	?
N#C/C(=C\c1ccccc1)C(=O)NCc1ccc(F)cc1	-1	5815	1	0
COc1ccc(OCc2nn3c(Cn4cnc5ccccc54)nnc3s2)cc1	-5	16600*	-2	-2
CCCCCOc1ccc(NC(=O)C2OC3OC(C)(C)OC3C3OC(C)(C)OC23)cc1 (centres undefined)	-2	2407	-3	0
Cn1c(N)c(C(=O)N2CCN(c3ccccc3)CC2)c(=O)n(C)c1=O	-9	3895	0	-1
C/C(=C/C(=O)NCc1ccccc1)C(=O)O	-6	22169*	2	0
CCc1ccccc1NC(=O)Cn1nc(C(F)(F)F)cc1C1CC1	-2	16270*	-1	?
Cc1cc(C)c(S(=O)(=O)NCc2nc3nc(C)cc(C)n3n2)c(C)c1	-10	5939	-2	0
CCOC(=O)C1=C(C)N=C2SC(C(=O)OC)=CC(=O)N2C1c1ccc(F)cc1 (centres undefined)	-1	8359	-16	0
Cc1ccc(C)c2[nH]c(=O)c(C(c3nnnn3Cc3ccccc3)N3CCc4ccccc4C3)cc12 (centres undefined)	4	22367*	1	?
COc1ccc(/C=N/Nc2nnc(-c3ncc[nH]3)c3ccccc23)cc1	1	21400*	1	-1
Cc1ccc(-c2nc(CSCC(=O)NCCCN3CCOCC3)c(C)o2)cc1	4	9573	-5	1
